Screening data: PubChem, Broad Institute
Rows were chosen to be rich in hits. Some 2.6% of all compounds tested hit in one or more screens of this group.
STAT3 binder – STAT3 (human) binding; Small molecule microarray, His-STAT3 binding, anti-His fluorescence; calls only; 17,000 compounds, 0.2% hits; AID 624138;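 active = compounds whose four printed spots each show fluorescence over background unusually high for their array block, chance value under 7%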
c-Myc SMM – c-Myc (human) binding; P01106; small molecule microarray, His-c-Myc binding, anti-His fluorescence; calls only; 17,000 compounds, 1.5% hits;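 active = spot fluorescence over background with P-value below 7% in all four replicate spots, showing protein binding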;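 also: score is binary with 100 for all four spots passing and 0 otherwise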
NFkB binder – binds human NF-kappa-B p105 on microarray. P19838. Small molecule microarray, anti-His fluorescence binding. calls only. 17,000 compounds, 1.3% hits. AID 624139;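 active = spot fluorescence over background significantly raised, with a chance value under 7% in all four replicate spots of the compound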;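 also: probe protein is his-tagged human p50 processed subunit at 1 µg/ml; raw spot fluorescence signals with no normalization applied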
Target sequence (P19838 1-433 limits assumed): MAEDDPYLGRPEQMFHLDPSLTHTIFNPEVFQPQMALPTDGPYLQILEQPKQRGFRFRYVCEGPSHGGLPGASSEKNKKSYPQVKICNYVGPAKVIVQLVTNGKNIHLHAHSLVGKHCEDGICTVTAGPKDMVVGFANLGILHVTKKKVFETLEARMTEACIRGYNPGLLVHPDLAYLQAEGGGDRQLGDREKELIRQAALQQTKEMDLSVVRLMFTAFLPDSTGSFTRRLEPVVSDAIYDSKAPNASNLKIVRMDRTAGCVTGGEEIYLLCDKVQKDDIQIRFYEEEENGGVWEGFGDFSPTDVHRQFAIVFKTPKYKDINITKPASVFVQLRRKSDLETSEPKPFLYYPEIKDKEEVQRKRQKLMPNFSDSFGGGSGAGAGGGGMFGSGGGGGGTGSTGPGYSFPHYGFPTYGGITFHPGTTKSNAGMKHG
mut p53 SMM – mutant p53 (human) binding; small molecule microarray binding, anti-GST fluorescence; 17,000 compounds, 0.4% hits; calls only;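 active = compounds whose four printed spots each glow above background more than chance allows, each with a p-value under 7%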
p53 PUMA act – restores mutant p53 pathway signaling in SW480 cells. 28,000 compounds, 1.5% hits. SW480 PUMA-promoter luciferase, p53 mutant reactivation. AID 624151. activation, % at 9.98 µM; in the data active = activation above about 52%
Numbers without * were called inactive; i = inactive; · = no result shown; + = active, no number.

SMILES | STAT3 binder | c-Myc SMM | NFkB binder | mut p53 SMM | p53 PUMA act
C[C@@H](NC(=O)C[C@H]1C[C@@H]2c3cc(NC(=O)Nc4ccccc4F)ccc3O[C@@H]2[C@@H](CO)O1)c1ccccc1 | · | · | · | · | -11
Cc1noc(C)c1NC(=O)Nc1cccc2c1O[C@H](CN(C)Cc1ccc3c(c1)OCO3)[C@@H](C)CN([C@@H](C)CO)C2=O | i | i | i | i | 5
CN(CC(=O)Nc1ccc(Nc2ccccc2)cc1)S(=O)(=O)c1cc(Cl)ccc1Cl | · | · | · | · | -16
COc1ccc(OCC(=O)Nc2ccccc2OC(F)F)cc1 | i | i | i | i | 65*
COc1ccc(C#Cc2ccc3c(c2)[C@]2(C(=O)N3)[C@H](c3ccc(OCCO)cc3)N3[C@H](c4ccccc4)[C@H](c4ccccc4)OC(=O)[C@H]3[C@@H]2C(=O)Nc2nc3ccccc3s2)cc1 | i | i | + | i | ·
C[C@@H]1CCCCO[C@H](CN(C)S(=O)(=O)c2ccccc2)[C@@H](C)CN([C@@H](C)CO)C(=O)c2cc(N(C)C)ccc2O1 | i | i | + | i | 8
OC(CNCc1ccccc1)Cn1c2ccccc2c2ccccc21 (configuration not stated) | · | · | · | · | -8
C[C@@H]1CN([C@@H](C)CO)C(=O)c2cc(N(C)C)ccc2O[C@@H](C)CCCCO[C@H]1CN(C)C(=O)Nc1cccc2ccccc12 | i | + | i | i | -19
C[C@H](CO)N1C[C@H](C)[C@H](CN(C)S(=O)(=O)c2cccs2)OCCCC[C@H](C)Oc2ccc(N(C)C)cc2C1=O | i | i | i | i | -1
COc1ccccc1C(NC(C)=O)c1c(O)ccc2ccccc12 (configuration not stated) | · | · | · | · | -2
COc1ccc(OC)c(S(=O)(=O)ON2C(=O)c3ccccc3C2=O)c1 | i | + | i | i | -8
CC(C)=CCc1c(O)cc(O)c2c1OC(c1ccccc1)CC2=O (configuration not stated) | i | i | i | i | -4
CC(C)NC(=O)N(C)C[C@@H]1OCCCC[C@@H](C)Oc2ccc(NC(=O)c3ccncc3)cc2C(=O)N([C@H](C)CO)C[C@H]1C | i | + | + | i | -5
Cc1sc(NC(=O)c2cnccn2)c(C(N)=O)c1-c1ccccc1 | · | · | · | · | 99*
O=C(Nc1cccnc1)c1nc2ncccn2n1 | · | · | · | · | -1
O=C(COc1cc(Cl)c(Cl)cc1Cl)NCc1ccco1 | i | i | i | i | 56*
C[C@@H]1CN([C@H](C)CO)C(=O)c2cc(NC(=O)c3ccncc3)ccc2O[C@@H](C)CCCCO[C@H]1CN(C)C | i | + | i | i | 8
CCc1ccc(OCC(=O)Nc2ccccc2C(N)=O)c(Br)c1 | i | i | i | i | 71*
C[C@H](O)C#Cc1ccc2c(c1)O[C@H](CN(C)C(=O)CC1CC1)[C@H](C)CN([C@@H](C)CO)S2(=O)=O | · | · | · | · | 10
C[C@@H]1CCCCO[C@@H](CN(C)C(=O)C2CCCCC2)[C@H](C)CN([C@H](C)CO)C(=O)c2cc(NS(=O)(=O)c3cccs3)ccc2O1 | i | i | i | i | -8
COc1ccc(S(=O)(=O)N(C)C[C@@H]2OCCCC[C@@H](C)Oc3ccc(NC(=O)NC(C)C)cc3C(=O)N([C@H](C)CO)C[C@H]2C)cc1 | · | · | · | · | -5
Cc1ccc(NC(=O)COc2ccc(C(C)(C)C)cc2)c([N+](=O)[O-])c1 | · | · | · | · | 18
C[C@H](CO)N1C[C@H](C)[C@H](CN(C)C(=O)Nc2ccc(C(F)(F)F)cc2)Oc2c(NC(=O)NC3CCCCC3)cccc2C1=O | i | i | i | i | -19
O=C(COc1ccccc1CO)Nc1ccccc1 | i | i | i | i | 77*
Cn1c(SCC(=O)Nc2ccc(Cl)c(Cl)c2)nnc1-c1ccc(Cl)c(Cl)c1 | · | · | · | · | -31
SMILES | STAT3 binder | c-Myc SMM | NFkB binder | mut p53 SMM | p53 PUMA act
Cc1noc(C)c1S(=O)(=O)N(C)C[C@@H]1OCCCC[C@@H](C)Oc2ccc(N(C)C)cc2C(=O)N([C@@H](C)CO)C[C@@H]1C | i | i | i | i | -2
C[C@H](CO)N1C[C@H](C)[C@H](CN(C)C(=O)C2CCCCC2)OCCCC[C@H](C)Oc2ccc(NS(=O)(=O)c3ccccc3)cc2C1=O | + | i | i | i | -16
C[C@@H]1CN([C@@H](C)CO)C(=O)c2cc(NC(=O)Nc3ccccc3)ccc2O[C@@H](C)CCCCO[C@H]1CN(C)Cc1ccncc1 | i | + | i | i | -4
C[C@@H]1CCCCO[C@@H](CN(C)Cc2ccccc2)[C@@H](C)CN([C@H](C)CO)C(=O)c2cc(NS(C)(=O)=O)ccc2O1 | i | i | i | i | 2
Cc1ccc(C(=O)CC(C(=O)O)n2ccc(C)n2)cc1 (configuration not stated) | i | + | + | i | -8
C[C@H]1CN([C@@H](C)CO)C(=O)c2cccc(NC(=O)NC3CCCCC3)c2O[C@H]1CN(C)C(=O)NC1CCCCC1 | i | + | + | i | -3
Cc1cccc(OCC(=O)Nc2cccc(-c3nc4ccccc4s3)c2)c1C | · | · | · | · | 95*
O=[N+]([O-])c1ccc(OCCCSc2ncccn2)cc1 | · | · | · | · | 57*
Cc1ccc(Cl)cc1N(CC(=O)O)S(C)(=O)=O | i | + | + | i | -5
COc1cc(/C=C/CO[C@@H]2O[C@H](CO)[C@@H](O)[C@H](O)[C@H]2O)ccc1O | i | i | i | i | 8
Cc1cc(Cl)ccc1OC(C)C(=O)Nc1ccc(C(=O)Nc2ccccc2C(=O)O)cc1 (configuration not stated) | i | + | i | i | -9
Cc1ccc(-c2cc(-c3c(C)nn(C)c(=O)c3N)[nH]n2)cc1 | · | · | · | · | 86*
COc1ccc2c(c1OC)C(=O)OC2C1c2c(cc3c(c2OC)OCO3)CCN1C (configuration not stated) | i | i | i | i | 3
Cc1ccc(-c2nnc(SCC(=O)c3cccc([N+](=O)[O-])c3)n2C)cc1 | i | i | i | + | 1
Cc1sc(NC(=S)NC(=O)Cc2cccc3ccccc23)c(C(N)=O)c1C | i | i | i | i | 0
Cc1cc(I)cnc1NC(=S)NC(=O)c1ccco1 | i | i | i | i | 76*
COc1ccc(C#Cc2ccc3c(c2)[C@]2(C(=O)N3)[C@H](C(=O)O)[C@H]3C(=O)O[C@H](c4ccccc4)[C@H](c4ccccc4)N3[C@@H]2c2ccc(OCCO)cc2)cc1 | i | i | i | i | ·
O=C1O[C@H](c2ccccc2)[C@H](c2ccccc2)N2[C@H]1[C@@H](C(=O)N1CCCCCCC1)[C@]1(C(=O)Nc3ccccc31)[C@H]2c1ccc(O)cc1 | i | + | + | + | ·
CN(C)C(=O)CSc1nc2sc3c(c2c(=O)[nH]1)CCCC3 | i | i | i | i | 5
CC(C)NC(=O)N(C)C[C@H]1OCCCC[C@H](C)Oc2ccc(NC(=O)c3ccncc3)cc2C(=O)N([C@@H](C)CO)C[C@@H]1C | i | + | + | i | -4
COc1ccc(NC(=O)COc2ccccc2)c([N+](=O)[O-])c1 | · | · | · | · | 72*
Cn1c(SCCCN2C(=O)c3cccc4cccc(c34)C2=O)nnc1-c1cccs1 | · | · | · | · | 35
